An excerpt weighted towards active compounds, which were near 4.6% of everything screened.
tim23-1 inh = growth inhibitors of tim23-1 mutant yeast. S. cerevisiae tim23-1 growth, BacTiter-Glo luminescence, 24 h. inhibition, % at 20 µM. actives 1.3% (n = 330,000);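 active means growth inhibition of the mutant yeast at or above 50%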;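 further: temperature-sensitive mutant grown at 25 °C; plate controls were DMSO-treated mutant yeast for no effect and medium wells lacking yeast for full effect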
NLRP3 yeast inh = inhibitors of NALP3 inflammasome in yeast; inhibition, % at 10 µM; Yeast reconstituted NLRP3/ASC/caspase-1, beta-gal luminescence, 24 h; actives 0.39% (n = 330,000);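 active means inhibition of 50% or more; inactive means inhibition below 50%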;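 further: plate controls were induced DMSO wells for no effect and uninduced yeast grown without galactose for full effect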
TIM10 inh = TIM10 yeast growth inhibition | S. cerevisiae TIM10 strain growth, BacTiter-Glo luminescence, 24 h | AID 463195 | actives 1.4% (n = 330,000) | inhibition, % at 10 µM;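 active means inhibition of 40% or more at the single tested concentration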;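 further: wild-type TIM10 isogenic control strain grown at permissive 25 °C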
PfHsp90 set2 = reduces growth (ATP signal) of yeast expressing P. falciparum Hsp90; S. cerevisiae expressing PfHsp90, BacTiter-Glo ATP, 48 h; yeast lacking PDR1 and PDR3 efflux regulators; inhibition, % at 9.4 µM; AID 504621; actives 0.32% (n = 310,000);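 active means every replicate shows inhibition above about 80%, whatever the replicate mean, limit read from the data; inconclusive means mean inhibition reaches the set limit but some replicate falls short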;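 further: 0% = DMSO neutral controls and 100% = 20 µM radicicol positive controls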
tim10-1 inh = growth inhibitors of tim10-1 mutant yeast | S. cerevisiae tim10-1 ts strain growth, BacTiter-Glo, 24 h | inhibition, % at 20 µM | actives 2.2% (n = 330,000) | AID 463190;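 active means inhibition of at least 40%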;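 further: mutant grown at 25 °C; 0% = DMSO wells with yeast and 100% = wells holding no yeast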
SKKanGAS inh = blocks kanamycin growth of S. pyogenes SKKanGAS strain; AID 1662; BacTiter-Glo, 6 h; actives 1.3% (n = 300,000); inhibition, % at 7.5 µM;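 active means mean replicate score, as percent of positive control median, at least 50; inconclusive means mean below 50 but one replicate at or above 50; inactive means mean and every replicate below 50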;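 further: strain carries kanamycin resistance gene driven by streptokinase promoter and grows in 40 µg/ml kanamycin; loss of luminescence reflects streptokinase promoter inhibition or plain growth inhibition; 0% = median of DMSO wells and 100% = positive control at its reference dose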
tim10-1 conf = confirmation of tim10-1 mutant yeast growth inhibitors | S. cerevisiae tim10-1 ts strain growth, BacTiter-Glo, 24 h | actives 56% (n = 7,400) | shares compounds with tim10-1 inh | AID 463213 | inhibition, % at 20 µM;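 active means inhibition of yeast growth at or above a set limit in either of two repeat tests at 20 µM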;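 further: tim10-1 mutant grown at permissive 25 °C to find synthetic lethal compounds; 0% = DMSO yeast wells and 100% = medium wells without yeast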
tim10 confirm = TIM10 yeast growth inhibition, confirmed; S. cerevisiae tim10 strain growth, BacTiter-Glo luminescence, 24 h; shares compounds with TIM10 inh; inhibition, % at 10 µM; actives 63% (n = 4,600);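 active means inhibition of yeast growth at or above a set limit in either of two replicates at 10 µM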;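 further: this counterscreen used the strain with wild-type TIM10; 0% = yeast with DMSO and 100% = medium wells lacking yeast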
tim23-1 conf = tim23-1 yeast growth inhibition, confirmed. shares compounds with tim23-1 inh. S. cerevisiae tim23-1 growth, BacTiter-Glo luminescence, 24 h. inhibition, % at 20 µM. actives 83% (n = 4,400);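 active means inhibition above about 39% in either of two replicate wells at 20 µM, limit read from the data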;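 further: temperature-sensitive tim23-1 mutant grown at 25 °C; 0% = DMSO wells with yeast and 100% = medium wells without yeast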
Numbers without * were called inactive; ? = inconclusive; nt = no result given.

SMILES	tim23-1 inh	NLRP3 yeast inh	TIM10 inh	PfHsp90 set2	tim10-1 inh	SKKanGAS inh	tim10-1 conf	tim10 confirm	tim23-1 conf
COc1cc(C(=O)N/N=C/c2coc3ccc(Cl)cc3c2=O)ccc1O	81*	12	35	16	52*	-10	8	nt	49*
O=C(Nc1cccnc1Cl)c1cc2c(s1)-c1ccccc1OC2	15	30	-12	-16	13	-10	nt	nt	nt
O=C(/C=C/c1ccccc1)CC(O)(c1ccccc1)C(F)(F)C(F)F (stereo unspecified)	56*	38	24	-33	44*	12	41*	nt	32
Cc1cc2cc(C=C(C#N)C#N)c(Cl)nc2cc1C	62*	18	38	12	55*	0	56*	nt	66*
COc1ccc(C(=O)/C=C/NCc2ccc(F)cc2)cc1OC	12	14	20	-3	22	1	nt	nt	nt
CCOC(=O)c1sc2nc(NC(=O)C(C)(C)C)sc2c1C	63*	37	41*	0	55*	7	31*	44*	57*
COc1ccc(-n2ncc3c2CC(C)(C)CC3NC(=O)c2ccc(OC)o2)cc1 (stereo unspecified)	24	7	8	4	16	-1	nt	nt	nt
CCn1c2ccccc2c2cc(/C(C)=N/O)ccc21	75*	14	42*	5	61*	-4	56*	45*	84*
CC(C)(C)c1cc(-c2nc(N)nc(N)n2)cc(C(C)(C)C)c1	64*	12	42*	26	51*	15	49*	-11	61*
Cc1cccc(C)c1NC(=O)C(C)N1CCCC1 (stereo unspecified)	-16	7	-10	1	3	-21	nt	nt	nt
O=C(N/N=C/c1coc2ccc(Cl)cc2c1=O)c1ccc(O)cc1	84*	2	31	49	49*	2	-1	nt	49*
CCn1c2c(c3cc(Cl)ccc31)CCCC2=O	-2	44	-26	2	13	4	nt	nt	nt
Nc1nnc(SC2CC(=O)N(c3ccccc3)C2=O)s1 (stereo unspecified)	59*	22	30	-7	66*	2	53*	nt	58*
CC(C)(C)c1ccc(C(=O)O/N=C(\N)c2ccccc2)cc1	83*	40	83*	7	57*	-6	45*	92*	78*
O=C(Nc1ccccc1)C1=C[C@@H](C2CC2)C[C@@H](OCc2ccc(CO)cc2)O1	31	21	14	-12	14	-5	nt	nt	nt
CC(C)N(C(=O)c1ccccc1-c1ccccc1)C(C)C	19	5	33	3	22	4	nt	nt	nt
COc1ccc2c(c1OC)C(=O)N1N=C(c3ccc(-c4ccccc4)cc3)CC21 (stereo unspecified)	11	9	11	0	7	11	nt	nt	nt
O=C(Nc1nc2ccccc2s1)C1CC(=O)N(c2ccc(Br)cc2)C1 (stereo unspecified)	73*	15	46*	-31	49*	22	37*	36*	74*
Cc1cccc(N(CC(=O)NC2CCCCC2)C(=O)CCCC(=O)Nc2ccccn2)c1C	14	16	9	14	-3	3	nt	nt	nt
O=C(CN1C(=O)NC2(CCc3ccccc32)C1=O)c1ccc(Cl)cc1 (stereo unspecified)	26	4	-5	11	6	-14	nt	nt	nt
CC(=O)N(C)c1ccc(NC(=S)Nc2cccc3ccccc23)cc1	29	23	12	-8	23	10	nt	nt	nt
O=C(NCCc1ccccc1)c1ccccc1F	-1	-10	8	-11	12	7	nt	nt	nt
O=C1C(=C(O)c2ccccc2)C(=O)c2ccccc21	19	22	5	12	-9	2	nt	nt	nt
COc1ccc(/C=N/NC(=O)c2nc(-c3ccccc3)n(-c3ccccc3)n2)c(O)c1	-6	10	-5	-4	8	5	nt	nt	nt
CCN1C(=O)/C(=C\c2nc3ccccc3c(=O)n2CC)c2ccccc21	56*	16	47*	-9	55*	-17	44*	33*	57*
SMILES	tim23-1 inh	NLRP3 yeast inh	TIM10 inh	PfHsp90 set2	tim10-1 inh	SKKanGAS inh	tim10-1 conf	tim10 confirm	tim23-1 conf
Cc1ccc(-c2ccnc3c(Br)c(C)nn23)cc1	58*	11	15	-13	41*	6	30	nt	39*
CCCN(CCC)C(=O)c1cc([N+](=O)[O-])cc2c1-c1ccc([N+](=O)[O-])cc1C2=C(C#N)C#N	74*	7	11	nt	67*	8	67*	nt	75*
CN(C)NC(=O)C12CCC(C)(C(=O)O1)C2(C)C (stereo unspecified)	-8	19	-5	11	5	-1	nt	nt	nt
C=CCn1c(=O)c2ccccc2n2c(SCc3c(C(=O)OCC)oc4ccccc34)nnc12	35	4	42*	25	41*	-4	38*	17	nt
COc1ccc(C(=O)ON=C2CCN(c3ccc([N+](=O)[O-])cc3)CC2)cc1	54*	22	64*	-29	58*	3	48*	65*	71*
Cc1ccc(OCC(=O)NCCCNC(=O)c2ccco2)cc1	20	15	4	-1	9	-4	nt	nt	nt
N/C(Cc1ccc([N+](=O)[O-])cc1)=N\OC(=O)c1ccc([N+](=O)[O-])cc1	67*	14	84*	3	59*	10	74*	86*	84*
O=C(O)CCC(=O)Nc1ccc(/C=C/C(=O)C2CC2)cc1	-4	8	-18	5	-12	2	nt	nt	nt
Cn1c(NCCO)nc2c(c1=O)C1(CCCCC1)Cc1ccccc1-2	59*	10	31	-6	59*	-9	37*	nt	63*
O=C1/C(=C\c2ccncc2)SC(=S)N1C1CCCCC1	52*	15	27	-17	43*	3	23	nt	42*
NS(=O)(=O)c1ccc(CCNC(=O)C2CCCN2S(=O)(=O)c2cccc3nsnc23)cc1 (stereo unspecified)	3	-6	-1	5	-4	-5	nt	nt	nt
Cc1ccc(OCc2ccc(C(=O)O)o2)c([N+](=O)[O-])c1	6	-8	-6	-8	-9	-1	nt	nt	nt
O/N=C/c1ccc2cccc(O)c2n1	-6	22	10	-2	0	12	nt	nt	nt
CC(C)(C)OC(=O)NCCCCCNC(=O)c1nc[nH]c1C(=O)N1CCN(C(=O)OC(C)(C)C)CC1	-3	14	-1	9	1	nt	nt	nt	nt
Cc1ccc(C(C)C)c(OCc2ccc(C(=O)N/N=C/c3ccc(C(=O)O)cc3)cc2)c1	9	4	-6	-17	9	42	nt	nt	nt
